The supplement of paper PMC3334620
In all, about 33,000 sequences were measured (“E-score (-0.5 to 0.5)”: median about -0.035, highest 2% from about 0.35 on). The sample holds the highest values, similar sequences and a random draw of the others, so the mix is not that of the screen.

target: T1, Pdr3 (UniProt P33200); test: PBM E-score (8-mer binding enrichment) (E-score (-0.5 to 0.5)); higher = stronger / more preferred TF binding; conditions: protein concentration: 200 nM; construct: GST-full length
T1 sequence: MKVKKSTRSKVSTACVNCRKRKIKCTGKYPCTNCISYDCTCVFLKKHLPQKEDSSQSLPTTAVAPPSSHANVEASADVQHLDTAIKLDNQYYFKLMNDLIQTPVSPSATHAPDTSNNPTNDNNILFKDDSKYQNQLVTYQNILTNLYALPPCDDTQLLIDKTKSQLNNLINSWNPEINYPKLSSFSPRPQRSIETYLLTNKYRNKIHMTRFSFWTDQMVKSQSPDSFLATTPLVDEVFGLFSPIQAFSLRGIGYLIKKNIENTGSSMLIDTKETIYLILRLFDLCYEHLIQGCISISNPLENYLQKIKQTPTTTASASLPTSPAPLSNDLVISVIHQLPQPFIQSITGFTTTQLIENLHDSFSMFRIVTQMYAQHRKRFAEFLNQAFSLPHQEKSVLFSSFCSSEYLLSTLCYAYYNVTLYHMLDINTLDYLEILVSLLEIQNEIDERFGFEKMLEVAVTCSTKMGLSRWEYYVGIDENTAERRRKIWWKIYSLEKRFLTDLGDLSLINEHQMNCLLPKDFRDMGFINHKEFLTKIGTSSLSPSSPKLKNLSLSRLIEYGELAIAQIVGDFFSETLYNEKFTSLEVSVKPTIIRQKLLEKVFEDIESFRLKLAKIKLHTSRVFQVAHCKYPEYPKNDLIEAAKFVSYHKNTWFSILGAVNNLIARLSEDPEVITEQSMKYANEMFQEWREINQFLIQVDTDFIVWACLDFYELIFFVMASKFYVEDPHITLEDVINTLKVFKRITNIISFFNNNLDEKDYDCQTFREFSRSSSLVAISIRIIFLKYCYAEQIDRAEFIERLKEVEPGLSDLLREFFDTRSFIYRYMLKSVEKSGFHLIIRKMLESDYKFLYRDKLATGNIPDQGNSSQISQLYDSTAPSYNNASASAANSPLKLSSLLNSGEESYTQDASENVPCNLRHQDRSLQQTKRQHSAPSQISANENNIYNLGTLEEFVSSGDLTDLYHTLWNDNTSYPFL
Protocol: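 Universal 'all 10-mer' protein binding microarrays (Agilent AMADID 015681) probed with GST-tagged S. cerevisiae TFs (full-length or DBD) made by in vitro transcription/translation (PURExpress), about 100-200 nM. Bound TF was detected with fluorescent anti-GST. Each ungapped 8-mer (which stands for itself and its reverse complement) is scored by the PBM enrichment score (E-score), a modified Wilcoxon-Mann-Whitney statistic from -0.5 to +0.5, computed with the Universal PBM Analysis Suite. Scale: above 0.35 generally sequence-specific binding.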

Row | Sequence | PBM E-score
1 | CCTCCGCA | 0.00168
2 | TGGATCCA | 0.096
3 | CGGAAATC | 0.407
4 | AGGGCCTG | -0.195
5 | ACTCCGCG | 0.397
6 | CCGTCGGA | 0.361
7 | ATCGCCGA | 0.154
8 | CTGCGGAC | 0.1
9 | GATTCCAC | 0.19
10 | GCCGGCAA | 0.37
11 | AGGTCCGA | 0.305
12 | AGCGGAAG | 0.341
13 | AGCAACCT | -0.0661
14 | CTGCGGTA | -0.0102
15 | GGGAATCA | 0.0382
16 | GGCCGAAA | 0.199
17 | CACCAAAA | -0.054
18 | AGGCCTTA | -0.254
19 | CCGGGAAG | 0.359
20 | CGATCCCA | 0.067
21 | ATGCGCGC | 0.275
22 | TCCGTCAA | 0.375
23 | AAAGTTCC | 0.2
24 | CGCGCCCG | 0.23
25 | AAAGTTGA | -0.0975

Row | Sequence | PBM E-score
26 | CCCATGGA | -0.0126
27 | CCCAACTC | 0.16
28 | CGGCGGAC | 0.289
29 | AGGAAGAA | -0.186
30 | ATCCCAAA | 0.0137
31 | AGCCGGCA | 0.339
32 | CGCCCGCG | 0.314
33 | CGCGGGCA | 0.397
34 | AAACGTCA | -0.149
35 | CATACGGA | 0.359
36 | CGTTCCCC | 0.146
37 | GCTCGGAA | 0.413
38 | AGCTCCGG | 0.389
39 | CCGGAGAG | 0.363
40 | AGGAATCC | 0.0872
41 | AGAGGACA | -0.0484
42 | GGAAGCCA | 0.0692
43 | CTGCCCCA | -0.045
44 | CGGTGTAC | -0.0705
45 | CCTCCGTC | 0.15
46 | CCAATTAC | -0.099
47 | ACTTTCCC | 0.0862
48 | GACAGAAC | 0.0194
49 | AGTGCCTC | -0.229
50 | GGGAAACA | 0.161

Row | Sequence | PBM E-score
51 | TCCCCGAA | 0.232
52 | CTAATCTC | -0.0806
53 | AACCGGAG | 0.326
54 | CGGACCCC | 0.198
55 | CTACTCCA | -0.162
56 | ATCCCGTC | 0.311
57 | AGCGGGAC | 0.185
58 | GCACCGTA | 0.067
59 | GAATCACC | -0.027
60 | GCCTCACA | -0.114
61 | TCGATAGA | -0.125
62 | CCTCCGAA | 0.152
63 | GTCCGGCA | 0.295
64 | AATGGAAG | 0.0364
65 | AGGGATCC | 0.196
66 | ATCGCCGG | 0.373
67 | AGCTTAAG | -0.0452
68 | GTAACCCA | 0.0499
69 | CCCGCCCC | 0.357
70 | ACGGAAGG | 0.397
71 | ATAGACCC | 0.154
72 | CTTCGGAA | 0.438
73 | CCGGATAC | 0.351
74 | GAGATAAA | 0.122
75 | ACCGGAAC | 0.474

Row | Sequence | PBM E-score
76 | GCGGAGAC | 0.336
77 | CATCCGGG | 0.261
78 | GTGGCCGA | 0.107
79 | CTCCACGC | -0.165
80 | CGCGGGTC | 0.331
81 | CGCGGGAC | 0.444
82 | GCGTACGA | -0.0757
83 | ACCCGGAG | 0.38
84 | AACCGCGG | 0.457
85 | ATTCCGGA | 0.481
86 | GTTCCCCA | -0.173
87 | CCACTCTA | -0.0753
88 | CACGCGGA | 0.38
89 | CCCGGCAG | 0.303
90 | GCGGGACC | 0.323
91 | GGGAAGAA | -0.0436
92 | TAGTTGGA | -0.0882
93 | AATTTGCT | -0.114
94 | CGAGCGGC | 0.228
95 | CCCCGAAG | 0.144
96 | AGTCTTAG | -0.224
97 | CCGGTCCC | 0.312
98 | AGCCTCGG | 0.156
99 | CCGGCCGA | 0.372
100 | CCGCGGTC | 0.432

Row | Sequence | PBM E-score
101 | CCGGCGGA | 0.449
102 | ATCCGGAT | 0.465
103 | CGTTCCGA | 0.455
104 | ACAAGCAT | -0.0569
105 | AGCGGAGC | 0.216
106 | CCGTAACA | -0.0633
107 | ACGTTACG | -0.211
108 | ATACAGAG | -0.223
109 | CGTTTTAG | -0.195
110 | AGCGGATG | 0.191
111 | GCAGGAAA | -0.081
112 | CCCTTCCA | -0.00559
113 | AATCAACA | 0.115
114 | ACCCGGAA | 0.456
115 | GGACGGAC | 0.293
116 | ACGGACGG | 0.245
117 | GTCCTCTA | -0.222
118 | AACGAACT | -0.245
119 | CCCCGACA | 0.0765
120 | CGATCGGA | 0.196
121 | CAGTCGGC | 0.0494
122 | ACTACGGG | 0.118
123 | AAGCTGTC | -0.208
124 | CAGTTCCA | -0.0348
125 | AGGGCCCG | 0.182

Row | Sequence | PBM E-score
126 | GTACCGGA | 0.318
127 | CATGGGAG | -0.124
128 | AAGGTCAC | -0.213
129 | CGTGCCTC | -0.0179
130 | TGACGGCA | 0.135
131 | AAGCATCT | -0.243
132 | ATCCGCCA | 0.185
133 | GGCGGACA | 0.185
134 | AACGGCTC | 0.0795
135 | TGGAACCA | 0.188
136 | AAGGGCAC | -0.157
137 | ATATCCGG | 0.384
138 | CAGTTGGA | -0.0903
139 | AGTGCGGG | 0.185
140 | ACCTACGC | -0.0495
141 | AGGAGGCA | -0.127
142 | TCCGCGCA | 0.397
143 | TCCCGGCA | 0.323
144 | CATTAGAG | -0.234
145 | ACGGGTCG | 0.227
146 | ATAGATTA | -0.0055
147 | AACCGGGA | 0.243
148 | CCGGACCA | 0.337
149 | CCAGCCTA | -0.182
150 | TCACGGAA | 0.464

Row | Sequence | PBM E-score
151 | ACCGGCGA | 0.281
152 | ACACGGAA | 0.438
153 | CCCCCCGG | 0.132
154 | CTCCCCGA | 0.053
155 | CTGAACTC | -0.215
156 | CCCGGGTC | 0.426
157 | CCGGAACG | 0.475
158 | TCCGGCGA | 0.356
159 | ATGCGCTG | -0.0256
160 | GCAGCCAC | 0.0849
161 | ACTCCGCA | 0.154
162 | CTACTTGA | -0.238
163 | AGGAAAGA | -0.167
164 | ACTCCGAA | 0.238
165 | AAGTGCAC | 0.0238
166 | CATTTCCG | 0.411
167 | ATTTCCGG | 0.456
168 | GCCTGCCC | -0.0411
169 | GGGTCCGA | 0.234
170 | ATATCCCA | 0.229
171 | CCAGGTTA | -0.0429
172 | CGTCCGTC | -0.0265
173 | AGCGGAAT | 0.392
174 | ACCCGGTC | 0.199
175 | AGTGCGGA | 0.377
